Data as given in PubChem BioAssay AID1159580 (chemical genetic matrix, 2015).
Hit rate of the full screen: of about 5,500 compounds, about 2,000 (36%) were called active. About 18% were inconclusive and are not listed. Cut-off read from the data, not from the text of the source: active = normalized growth mostly below about 0.91 (no sharp cut-off); inconclusive = no clear call, values can overlap the other calls; inactive = mostly above about 0.92. The list shows a part of the results.

Test: chemical genetic growth profiling, strain panel (AID 1159580);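 note: tested at 20 µM; growth read once vehicle control cultures reached saturation at 30 °C; 1 = growth at the plate median or of vehicle wells; lower values mean less growth of the strain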
Conditions: S. cerevisiae deletion strains, growth OD

Measured: normalized growth

COc1cc(OC)c2c(=O)c(-c3ccccc3)coc2c1
active: locus YAL026C, strain drs2, hits give low values 0.895 | locus YDR195W, strain ref2 1.22 [resistant] | locus YDR392W, strain spt3, hits give low values 0.637 | locus YER155C, strain BEM2 (second series), hits give low values 0.596 | locus YGL240W, strain doc1, hits give low values 0.835 | locus YHR142W, strain chs7, hits give low values 0.824 | locus YLR320W, strain mms22, hits give low values 0.87 | locus YNL071W, strain lat1, hits give low values 0.807 | locus YOR270C, strain vph1, hits give low values 0.767
inactive: locus YAL021C, strain ccr4, hits give low values 0.991 | locus YAL030W, strain snc1, hits give low values 0.991 | locus YBL061C, strain skt5, hits give low values 0.958 | locus YBR009C, strain hhf1, hits give low values 0.928 | locus YBR023C, strain chs3, hits give low values 0.915 | locus YBR171W, strain sec66, hits give low values 1.01 | locus YBR231C, strain swc5, hits give low values 0.951 | locus YBR279W, strain paf1, hits give low values 0.953 | locus YCL011C, strain gbp2, hits give low values 0.936 | locus YCL016C, strain dcc1, hits give low values 0.965 | locus YCL069W, strain vba3, hits give low values 0.982 | locus YCR088W, strain abp1, hits give low values 0.993 | locus YDL005C, strain med2, hits give low values 1.04 | locus YDL040C, strain nat1, hits give low values 0.99 | locus YDR001C, strain nth1, hits give low values 0.994 | locus YDR069C, strain doa4, hits give low values 1.02 | locus YDR137W, strain rgp1, hits give low values 0.911 | locus YDR159W, strain sac3, hits give low values 0.963 | locus YDR297W, strain sur2, hits give low values 0.995 | locus YDR334W, strain swr1, hits give low values 1 | locus YDR335W, strain msn5, hits give low values 0.98 | locus YEL003W, strain gim4, hits give low values 0.967 | locus YEL037C, strain rad23, hits give low values 0.998 | locus YEL061C, strain CIN8 (second series), hits give low values 1 | locus YER015W, strain faa2, hits give low values 0.956 | locus YER016W, strain bim1, hits give low values 1 | locus YER111C, strain swi4, hits give low values 1.02 | locus YFR010W, strain ubp6, hits give low values 1.01 | locus YGL167C, strain pmr1, hits give low values 0.985 | locus YGL173C, strain kem1, hits give low values 0.985 | locus YGL227W, strain vid30, hits give low values 1 | locus YGL253W, strain hxk2, hits give low values 0.935 | locus YHR013C, strain ard1, hits give low values 0.974 | locus YHR027C, strain rpn1, hits give low values 1 | locus YJL092W, strain hpr5, hits give low values 0.994 | locus YJL095W, strain BCK1 (second series), hits give low values 0.979 | locus YJL115W, strain asf1, hits give low values 1 | locus YJL129C, strain trk1, hits give low values 0.964 | locus YJL154C, strain vps35, hits give low values 1 | locus YJL164C, strain tpk1, hits give low values 0.935 | locus YJL166W, strain qcr8, hits give low values 0.934 | locus YJL187C, strain SWE1, hits give low values 0.997 | locus YKL160W, strain elf1, hits give low values 0.93 | locus YKR026C, strain gcn3, hits give low values 0.99 | locus YKR091W, strain srl3, hits give low values 0.996 | locus YLL001W, strain dnm1, hits give low values 0.941 | locus YLL026W, hits give low values 0.99 | locus YLL041C, strain sdh2, hits give low values 0.991 | locus YLR027C, strain aat2, hits give low values 0.947 | locus YLR221C, strain rsa3, hits give low values 0.947 | locus YLR258W, strain gsy2, hits give low values 0.925 | locus YLR262C, strain YPT6 (second series), hits give low values 0.91 | locus YLR342W, strain FKS1, hits give low values 0.911 | locus YLR357W, strain rsc2, hits give low values 1.03 | locus YLR370C, strain arc18, hits give low values 0.939 | locus YLR384C, strain iki3, hits give low values 1 | locus YML120C, strain ndi1, hits give low values 0.946 | locus YMR058W, strain fet3, hits give low values 0.978 | locus YMR125W, strain sto1, hits give low values 0.971 | locus YMR129W, hits give low values 0.999 | locus YMR205C, strain PFK2, hits give low values 0.954 | locus YMR231W, strain pep5, hits give low values 0.994 | locus YNL209W, strain ssb2, hits give low values 0.984 | locus YNL248C, strain rpa49, hits give low values 0.995 | locus YNL322C, strain KRE1 (second series), hits give low values 0.972 | locus YNR049C, strain mso1, hits give low values 1.01 | locus YOR001W, strain rrp6, hits give low values 0.96 | locus YOR070C, strain gyp1, hits give low values 0.976 | locus YOR080W, strain dia2, hits give low values 1.01 | locus YOR083W, strain WHI5, hits give low values 0.902 | locus YOR106W, strain vam3, hits give low values 0.89 | locus YOR265W, strain rbl2, hits give low values 1 | locus YOR290C, strain snf2, hits give low values 0.893 | locus YPL051W, strain arl3, hits give low values 0.936 | locus YPL078C, strain atp4, hits give low values 0.933 | locus YPL106C, strain sse1, hits give low values 1.01 | locus YPL240C, strain hsp82, hits give low values 0.986
